Source: PubChem BioAssay (NCI)
About 83,000 compounds went through this panel and 20% of them were active in at least one assay; those are over-represented in the sample as a whole.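 Negative percent growth values reflect cell death: -40 means 40% of the cells present at the start died, and -100 means all died.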 The source made the active and inactive calls. The calls were made as follows: active = growth percent below 10; inactive = the rest.

Experiments:
Experiment in all cases: NCI-60 one-dose screen, 48 h (100 = growth as untreated, 0 = no growth, -100 = all killed)
Conditions in all cases: 10 µM unless noted
[1] = system: SK-MEL-2 melanoma
[2] = system: EKVX NSCLC
[3] = system: SN12C renal
[4] = system: UO-31 renal
[5] = system: TK-10 renal
[6] = system: ACHN renal
[7] = system: CAKI-1 renal
[8] = system: A498 renal
[9] = system: CCRF-CEM leukemia
[10] = system: MOLT-4 leukemia
[11] = system: SR leukemia
[12] = system: RPMI-8226 leukemia
[13] = system: OVCAR-5 ovarian
[14] = system: OVCAR-4 ovarian
[15] = system: SK-OV-3 ovarian
[16] = system: IGROV1 ovarian
[17] = system: OVCAR-3 ovarian
[18] = system: HS 578T breast
[19] = system: NCI/ADR-RES ovarian
[20] = system: OVCAR-8 ovarian

Measured: growth

COc1cccc(CCNc2ncnc3c2ncn3Cc2nnc3c4ccccc4c(Cl)nn23)c1
inactive: [1] 20.2% | [2] 73.9% | [3] 46.9% | [4] 25.2% | [5] 67.4% | [6] 24.9% | [7] 18.3% | [8] 83.4% | [9] 34% | [10] 20.8% | [11] 33.5% | [12] 48.8% | [13] 102% | [14] 57.5% | [16] 40% | [17] 64% | [18] 40.8% | [19] 40.7%
active: [15] 3.23%

CCN1C(=O)N(CC)C2C1N=C(SCc1ccc(Cl)cc1)N2/N=C/C=C/c1ccccc1OC (stereo unspecified)
inactive: [1] 57.7% | [2] 62.5% | [3] 77.8% | [4] 54.3% | [5] 96.4% | [6] 61.5% | [7] 42.2% | [8] 54.6% | [9] 46.4% | [10] 55.3% | [11] 18.4% | [12] 11.2% | [13] 98.6% | [14] 69.9% | [15] 70.4% | [16] 78.6% | [17] 50.6% | [18] 57.3% | [19] 26.4%

CCCCNC(=O)Oc1ccc(/C(=C(/C)Cc2ccc(OC)cc2)c2ccc(OCCN3CCCCCC3)cc2)cc1
inactive: [1] 102% | [2] 77.5% | [3] 71% | [4] 57.6% | [5] 83.1% | [6] 102% | [7] 83.5% | [8] 98.3% | [9] 47.7% | [10] 45% | [12] 33.6% | [20] 89.9% | [13] 96% | [14] 84.4% | [15] 85.8% | [16] 92.3% | [17] 63.9% | [18] 82.1% | [19] 81.4%

COc1ccc(C(=O)N2c3ccccc3Sc3ccccc32)c(C(F)(F)F)c1
active: [8] 8.71% | [17] -1.95% | [19] 2.91%
inactive: [1] 47% | [2] 45.6% | [3] 40.1% | [4] 39.8% | [5] 57.4% | [6] 32.5% | [7] 31.8% | [9] 22.4% | [10] 15.1% | [12] 14.2% | [20] 14.9% | [13] 44.6% | [14] 47.1% | [15] 34.4% | [16] 37.9% | [18] 24.3%

CC1=C(CCC(C)NCc2ccc(OCCCN3CCCCC3)cc2)C(C)(C)CCC1 (stereo unspecified)
active: [1] -82.1% | [2] -39.1% | [3] -60.7% | [4] -95.5% | [5] -94.3% | [6] -83.6% | [7] -55.7% | [8] -71.5% | [9] -39.6% | [10] -41.7% | [11] -43.4% | [12] -39.6% | [13] -49.8% | [14] -4.46% | [15] -74.1% | [16] -36.6% | [17] -70.4% | [19] -40.5%

CCOC(=O)C(=Cc1ccc(-c2ccccc2)cc1)C(=O)OCC
inactive: [1] 51.8% | [2] 95% | [3] 67.3% | [4] 55.4% | [5] 66% | [6] 34% | [7] 85.6% | [8] 108% | [20] 19.7% | [13] 71% | [14] 75.5% | [15] 95.6% | [16] 50.5% | [17] 52.8% | [18] 39.7% | [19] 19.6%
active: [9] 1.19% | [10] -3.57% | [12] -3.52%

N#C/C(=C\c1ccc([N+](=O)[O-])cc1)n1nnc2cc(F)c(F)cc21
inactive: [1] 95.9% | [2] 82.1% | [8] 67.6% | [20] 11.4% | [13] 21% | [15] 94.2% | [18] 58.4%
active: [3] 4.63% | [4] -77.8% | [5] 6.11% | [6] -74.9% | [7] 6.07% | [9] 4.63% | [10] 3.58% | [12] -22.4% | [14] 9.19% | [16] -10.9% | [17] -40.1% | [19] 9.64%

C=C(CNCCc1ccc(O)cc1)[C@@H]1CC[C@]2(CO)CC[C@]3(C)[C@H](CC[C@@H]4[C@@]5(C)CCC(=O)C(C)(C)[C@@H]5CC[C@]43C)[C@@H]12
active: [9] -9.98% | [10] 1.2% | [12] -12.2% | [20] -70.3%
inactive: [1] 37.5% | [2] 80% | [3] 24.5% | [4] 27.1% | [5] 67.4% | [6] 12.6% | [7] 58.2% | [8] 84.1% | [13] 90% | [14] 58.1% | [15] 92.4% | [16] 30.9% | [17] 39.7% | [18] 51.9% | [19] 33%

CC1=CCC(OC(=O)C(C)(C)CC(O)(C(C)O)C(O)C2(C)C=CC(Cc3ccc(C(C)C)cc3)(C(C)C)CC2)(C(C)C)CC1 (stereo unspecified)
inactive: [1] 110% | [2] 98.3% | [3] 105% | [4] 81.5% | [5] 86.4% | [6] 102% | [7] 94.6% | [8] 76.2% | [9] 79.2% | [10] 94.1% | [11] 99% | [12] 108% | [13] 94.9% | [14] 102% | [15] 107% | [16] 95.5% | [17] 102% | [18] 101% | [19] 98.2%

C=CCN1C(=O)c2cccc3c(N4CCOCC4)ccc(c23)C1=O
active: [1] -28.1% | [2] -7.17% | [4] -3.07% | [5] -12.9% | [7] -39.5% | [8] -57% | [9] -7.18% | [10] -21.2% | [12] -25.8% | [16] -14.5% | [17] -66.4% | [18] 4.58% | [19] 6.06%
inactive: [3] 17% | [6] 18.6% | [20] 20.7% | [13] 21.4% | [14] 14.4% | [15] 13.9%

CCOC(=O)c1c(C)nc2c(c1N)/C(=C/c1ccc(OC)cc1)C(=O)N2Cc1ccccc1
inactive: [1] 64.6% | [2] 75.6% | [3] 57.4% | [4] 56.6% | [5] 97.2% | [6] 71.1% | [7] 78.6% | [8] 74.4% | [9] 48.9% | [10] 15.9% | [11] 22.1% | [13] 126% | [14] 51.5% | [15] 90.5% | [16] 73.3% | [17] 41.7% | [18] 69.5% | [19] 52.4%
active: [12] 5.58%

Cc1ccc(C2CC(c3nc(-c4ccc(Cl)cc4)oc3C)=NN2C(=O)c2ccncc2)cc1 (stereo unspecified)
inactive: [1] 92.9% | [2] 91.3% | [3] 86.8% | [4] 58.2% | [5] 106% | [6] 87.3% | [7] 69.2% | [8] 82.6% | [9] 90.7% | [10] 64.7% | [11] 92.9% | [12] 83.2% | [13] 107% | [14] 82.5% | [15] 92.3% | [16] 70.7% | [17] 90.7% | [18] 83.1% | [19] 88.1%

COc1cc(C(=O)n2nc(N3CCOCC3)c3cc(-n4cccc4)ccc32)cc(OC)c1OC
inactive: [1] 92.1% | [2] 60.6% | [3] 69% | [4] 32.9% | [5] 88.4% | [6] 49.8% | [7] 60.6% | [9] 36.4% | [10] 33.1% | [12] 42.6% | [13] 98.3% | [14] 68.5% | [15] 72.5% | [16] 68% | [17] 87.3% | [19] 68.5%
active: [8] 0.812% | [11] 6.85%

COc1cc2nc3sc(C(=O)Nc4ccc(C(=O)OC(C)C)cc4)c(C(=O)Nc4ccc(Cl)cc4C)n3c(=O)c2cc1OC
inactive: [1] 110% | [2] 77.2% | [3] 102% | [6] 97% | [7] 42.7% | [8] 56.7% | [9] 23.6% | [10] 52.8% | [12] 52.7% | [20] 35.4% | [13] 70% | [14] 69.5% | [15] 91.4% | [16] 17% | [17] 77.2% | [18] 58.9% | [19] 62.3%
active: [4] -5.58% | [5] 6.58%

CCN(CC)Cc1cc(Nc2ccnc3cc(Cl)ccc23)ccc1O
inactive: [1] 111% | [2] 68.5% | [3] 81.9% | [4] 87.1% | [5] 108% | [6] 100% | [7] 88.3% | [8] 95.7% | [9] 88.8% | [10] 100% | [12] 93.3% | [20] 100% | [13] 97.7% | [14] 94.4% | [15] 116% | [16] 88.4% | [17] 88.5% | [18] 91.6% | [19] 93.9%

O=C(Cc1ccc(NC(=O)c2cccc(Cl)c2)cc1)NCc1ccccc1
inactive: [1] 46.8% | [2] 72.8% | [3] 58.1% | [4] 59.9% | [5] 64.3% | [6] 65% | [7] 52% | [8] 42.2% | [9] 22.7% | [10] 39.7% | [11] 11.3% | [12] 65.8% | [13] 73.2% | [14] 82.8% | [15] 57.6% | [17] 16.7% | [18] 32.9% | [19] 50.5%
